The full ranking holds about 4,100 sequences; the median of “relative CpG methylation activity (normalised to average over all NNNCGNNN flanks)” is about 0.94, and the highest 2% start at about 1.9. This excerpt belongs to a sample that is enriched for the highest values.
target: DNMT3B catalytic domain (mouse) (UniProt O88509); assay: relative CpG methylation activity (normalised to average over all NNNCGNNN flanks) (relative (1 = mean)); higher = more methylation of the central CpG; conditions: system: in vitro, murine catalytic domain; CpG state: hemimethylated substrate pool; residues: 558-859
Sequence (O88509 558-859): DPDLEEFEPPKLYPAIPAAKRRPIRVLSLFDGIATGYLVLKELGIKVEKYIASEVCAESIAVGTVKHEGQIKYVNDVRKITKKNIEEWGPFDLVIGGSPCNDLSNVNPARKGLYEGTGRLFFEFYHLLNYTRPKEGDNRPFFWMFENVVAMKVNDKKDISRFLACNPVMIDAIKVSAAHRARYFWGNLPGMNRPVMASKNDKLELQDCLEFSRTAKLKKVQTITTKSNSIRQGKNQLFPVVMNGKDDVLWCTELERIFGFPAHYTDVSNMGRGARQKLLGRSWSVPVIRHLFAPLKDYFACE
Description: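 Deep enzymology: a pool of dsDNA substrates with a central CpG flanked by 10 random nucleotides on each side was methylated by the murine DNMT3A or DNMT3B catalytic domain (0.8 mM SAM, 37 °C, 60 min). Methylation was then read out by hairpin ligation, bisulfite conversion and NGS. Values are the average methylation of each NNNCGNNN context (±3 flanks; the outer flanks are random and averaged over), normalised to the overall mean, so 1 = average activity.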

Sequence	relative CpG methylation activity
GAACGTGC	1.03
TTACGAGT	1.74
TCTCGCGG	0.647
AATCGGCC	1.88
CATCGTCC	0.944
TTCCGAAT	1.58
ATACGGTC	1.68
AGTCGGCA	2.11
ACTCGGCA	1.42
GGCCGGGT	0.602
CTCCGCGT	0.717
GTTCGGCA	1.88
GCTCGCCC	0.844
TTCCGATG	1.47
TAGCGGGG	0.665
GACCGGGT	1.03
ACACGGCT	1.89
CCACGATC	1.74
AAGCGTTC	0.586
GTTCGATC	1.3
GTACGCCT	1.73
AGTCGTGG	0.341
CTACGAAT	1.56
GCACGTGG	0.497
GCGCGCCA	0.631

Sequence	relative CpG methylation activity
TTCCGAGC	1.9
GTACGGCA	1.9
TTACGGCC	1.97
CCACGATA	1.7
GTGCGGGT	1.3
CTCCGGGC	2.05
CTACGGCA	2.23
TAGCGCCC	0.741
TGACGGCG	1.63
TTTCGGCG	1.79
GAACGAGA	1.76
TTCCGGTA	1.33
AAACGCGC	1.46
ACACGATA	1.75
GTGCGTCA	0.799
GCACGCTA	0.861
CCTCGAAT	1.3
CCACGGCG	1.86
AAGCGTGC	0.448
GTTCGGGT	1.37
AATCGTTC	0.607
TATCGGCC	2.01
GGTCGATT	1.49
ACGCGTTG	0.312
GGCCGCGC	0.361

Sequence	relative CpG methylation activity
CTACGAAG	1.6
GTACGGCG	2.05
GTACGCGT	1.4
GTACGTAC	1.42
ATTCGGCT	1.69
ACGCGTGG	0.317
TCTCGAGA	1.96
TTACGGTC	2.02
TTCCGAAG	1.32
CACCGTAT	0.274
ATGCGGAC	0.76
ATCCGGCG	1.82
AGGCGTCT	0.521
CTACGCTC	1.91
ATACGGAC	1.59
CTCCGAGC	2.06
AGTCGGCC	1.69
CCCCGAGG	1.5
ACACGGCA	1.89
CCCCGGCA	1.72
TTCCGATT	1.75
GTACGGGC	1.63
TGACGAGT	1.21
CACCGGGT	1.06
AGTCGTCA	0.379

Sequence	relative CpG methylation activity
AGGCGCGA	0.281
CTACGGGA	1.91
ACCCGATT	1.41
CGCCGTAC	0.561
TTACGTTG	1.29
TTACGGGC	2.03
TTACGGGA	1.92
TATCGCAG	0.473
TTCCGGTC	2.04
CTACGATA	1.97
ATACGATA	2.03
GCACGGCC	1.77
GCTCGTCA	0.561
TCTCGGCC	1.96
TCACGGCG	1.89
CTTCGAGA	1.95
TTTCGGCT	2.04
GCACGGCA	1.79
TCCCGCCG	0.883
TTGCGGCC	1.43
GTTCGCAA	0.436
CTACGGTC	1.85
CTACGGCC	1.96
TCACGAGT	1.49
TATCGGAT	1.18

Sequence	relative CpG methylation activity
TTACGTAT	1.19
CCCCGAGA	1.68
TTACGGCT	1.98
ACCCGGTT	1.29
CTACGGTA	1.81
TGACGCCT	1.11
ACCCGGAT	0.954
CGACGGCC	1.46
GTCCGATC	1.77
ATACGAGA	1.82
TTCCGGCT	1.61
CTACGGCT	2.28
TACCGCGG	0.374
TACCGGCC	1.52
TAGCGCCT	0.72
CTTCGAAA	1.57
CAACGATA	1.77
CTACGCTA	1.47
TTACGATG	1.53
ACACGGCG	1.6
CTTCGGCA	1.97
GGCCGAGC	1.53
CTACGCCA	1.78
GTACGGTC	1.87
ACGCGTGA	0.523

Sequence	relative CpG methylation activity
GAACGCGG	0.853
AAACGCGG	1.24
TCCCGGCT	1.95
ATACGATG	1.63
GTACGATA	1.73
AGACGGTA	1.16
ATACGGTG	1.75
ACACGATC	1.75
TCACGCTT	1.36
CTGCGCCA	1.17
TGCCGGGG	0.469
CTACGAAC	1.91
ATTCGAAC	1.69
AAACGGCT	1.82
GTACGGCC	1.9
CAGCGGTG	0.603
TATCGGAA	0.708
AGTCGTCG	0.57
ACACGGGC	1.54
TCACGAGG	1.7
CCTCGGAC	1.14
CTACGACC	1.82
AGTCGGCT	1.79
TCACGATA	1.76
ATACGCCC	1.69

Sequence	relative CpG methylation activity
ATACGAGG	1.72
CTACGGAC	1.64
GTACGGGT	1.85
GTCCGATG	1.16
CCACGGCC	1.7
CGACGTGC	0.674
ACCCGAGC	1.75
CAACGGCC	1.93
GACCGTCT	0.495
GACCGCAA	0.281
CTTCGGGT	1.33
CAACGATC	1.94
TATCGGCG	1.79
AGTCGGGT	1.16
ATACGGGT	1.73
GTACGATT	1.75
ACCCGGCT	1.67
ATACGGAA	1.32
ATCCGAAC	1.63
ATACGAAT	1.64
ATACGAGT	1.92
GTGCGCGT	0.649
CCCCGAGC	1.93
TTCCGAGT	1.83
TCACGGCC	1.74

Sequence	relative CpG methylation activity
CAACGTCA	1.15
TGACGGCA	1.53
ATACGGTA	1.64
CCACGGCT	1.89
ATACGATC	2.12
TTACGGTG	1.52
CTACGATT	1.83
TAACGAGA	1.72
TTACGAGA	1.84
TTTCGATA	1.81
AGCCGAAA	0.798
CTACGACT	1.92
GTGCGAAA	1.05
ACGCGTTC	0.658
CTCCGGCC	1.94
TTACGGTT	1.85
CTACGGAG	1.52
GATCGATC	1.48
AGCCGAGC	1.24
CGTCGATA	1.84
CAACGGCT	1.92
ACACGGCC	1.94
CTTCGAAC	1.98
ACTCGGCC	1.62
TTACGGAC	1.85

Sequence	relative CpG methylation activity
CTACGAGC	2.12
CTCCGGTC	1.8
CTGCGGCC	1.22
ATCCGAGT	1.37
ATCCGGCC	1.48
AAGCGTTT	0.413
CCGCGGTC	1.43
CTACGGGG	1.9
CTCCGGTT	1.72
CCTCGAGT	1.5
CTTCGAGG	1.65
CTTCGGCT	1.9
GTTCGTAC	1.18
ATTCGGGC	1.72
AACCGTCC	0.606
TTACGAAA	1.78
ATACGAGC	1.87
CACCGCGT	0.402
GCTCGGGA	1.17

Reference: the supplement of paper PMC7335073
